# Shiga inhibitor: Shiga toxin inhibition | Vero cells, Shiga toxin protein synthesis inhibition reporter | 290,000 tested, 9.2% active | inhibition, % at 38.7 µM; in the data active means inhibition mostly above about 28%, no sharp cut-off; inactive means mostly below about 43%
# Cycloheximide cs: counter-screen hit for Shiga toxin inhibitors, cycloheximide | cell reporter, cycloheximide protein synthesis inhibition counterscreen | max response, % | 300,000 tested, 12% active | AID 2314; in the data active means max response mostly above about 13%, no sharp cut-off; inactive means mostly below about 14%; further: read at 38.3 µM for the half of the compounds with a filed dose
# Pf growth 96h: inhibits malaria parasite growth, 96 h. P. falciparum luciferase reporter growth, 96 h. Potency, µM (top dose mostly 28.7 µM), actives largely listed as inhibitors. 320,000 tested, 6.9% active
#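 Two-generation exposure (96 h) targets delayed-death phenotype. Reporter parasites carrying integrated firefly luciferase, in red cells at 2% hematocrit and 0.05% parasitemia final, kept at 37 C, 5% CO2; luminescence loss indicates inhibition.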
# Pf growth 48h: P. falciparum growth inhibition at 48 hours (one generation); P. falciparum luciferase growth in erythrocytes, 48 h; Potency, µM (titrated, usually from 28.7 µM), most hits filed as inhibitors; 310,000 tested, 5.9% active; AID 504832
#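 In quantitative HTS format, infected erythrocytes bearing luciferase-reporter parasites were treated for a single generation at 37 C. Luminescence after adding detection reagent served as the growth measure.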
# Numbers stand for hits; . = inactive; ? = inconclusive; / = no result shown; [ ] = dose if it differs, or a comment. Only some compounds are listed: those with a hit (about 21% of all), similar ones and a draw of the others. Unless noted, the call rests on the fitted dose curve; in most records, active means well fitted inhibition curve with a large enough effect; inconclusive means small, poorly fitted or top-dose-only effect, or another doubt; inactive means no such curve, though single readings can be large or run the other way.
SMILES,Shiga inhibitor,Cycloheximide cs,Pf growth 96h,Pf growth 48h
O=C(O)c1nnn(-c2cccc(C(F)(F)F)c2)c1-c1ccccc1,.,.,?,.
CCOC(=O)c1ccc(Nc2ccc(-c3ccc(OC)c(OC)c3)nn2)cc1,.,.,.,12µM
Cc1cc(=O)oc2cc(NC(=O)C(CCCN=C(N)N)NC(=O)OCc3ccccc3)ccc12 (stereo not drawn),.,.,.,?
OCCC1CN(Cc2ccc3cccc(F)c3n2)CCN1Cc1ccccc1 (stereo not drawn),.,.,?,.
Cc1ccc2nc(-c3ccccc3)cc(C(=O)N(C)CC(=O)Nc3ccccc3Br)c2c1,/,/,?,13µM
CCOc1ccc(C(=O)Nc2cccc(C(=O)O)c2C)cc1Cl,65.7,31.5,.,.
O=C(Nc1cccc(OC(=O)c2ccco2)c1)c1ccco1,.,.,/,.
CN(C)c1nc(F)c(F)c(S(=O)(=O)c2ccccc2)c1F,.,.,.,.
COc1ccc(CN2CCC(n3nccc3NC(=O)c3ccc4c(c3)OCO4)CC2)cc1C,.,.,.,12µM
COCCNC(=O)/C(C#N)=C/C=C/c1ccccc1[N+](=O)[O-],.,17,?,.
Cc1ccc(-n2nnnc2SCC(=O)Nc2ccccc2N2CCCCC2)cc1C,.,.,?,2.3µM
CCN1CCN(c2ccc(S(=O)(=O)N3CCCCC3)cc2NC(=O)COc2ccc(Cl)cc2)CC1,/,/,?,8.28µM
Cc1noc(C)c1CSCC(=O)N(C)CC(=O)Nc1ccc(Cl)cc1,.,.,.,.
CCOc1ccc(/C=N/Nc2ccccn2)cc1OC,110,39,.,.
Cc1c(C(N)=O)cc([N+](=O)[O-])cc1[N+](=O)[O-],/,/,.,.
COC(=O)[C@H](Cc1ccccc1)N(C)S(=O)(=O)c1cccc(S(=O)(=O)N(C)[C@@H](Cc2ccccc2)C(=O)OC)c1,.,.,10.4µM,.
CCCCCNCc1cccn1C,.,.,/,.
CCCN(CCC)C(=O)CSc1nc2ccsc2c(=O)n1NC(=O)c1ccccc1,.,19,.,.
CC1(C)CC(=O)C(C2C3=C(CC(C)(C)CC3=O)Oc3c(Br)cc(Br)cc32)=C(O)C1 (stereo not drawn),.,.,.,.
O=C(Nc1cccc(C(F)(F)F)c1)C(Sc1ncnc2ccccc12)c1ccccc1 (stereo not drawn),.,.,?,7.4µM
O=C(N/C(=C/c1ccc([N+](=O)[O-])cc1)C(=O)N1CCOCC1)c1ccco1,.,.,.,.
COc1ccc(NC(=O)c2ccc(C)o2)c([N+](=O)[O-])c1,.,22,.,.
Cc1cc(C(=O)N/N=C/c2ccc3c(c2)OCO3)c(C)n1-c1ccc(F)cc1,62,27,.,.
Cc1ccc2nc(N3CCOCC3)c(C=O)cc2c1,.,26,.,.
CCOc1cccc(/C=N/NC(=S)Nc2ccccc2[N+](=O)[O-])c1O,154,38,?,.
SMILES,Shiga inhibitor,Cycloheximide cs,Pf growth 96h,Pf growth 48h
O=C(c1ccccc1SCc1ccccc1)N1CCCCCC1,.,.,?,.[5.75 µM]
O=S(=O)(Nc1nc2c(s1)CCCC2)c1ccc(F)cc1,.,21.3,/,.
Cc1cccc(OCC(=O)NC(=S)N2CCCc3ccccc32)c1,.,35.0,9.28µM,?
CN1CCC(N(CCc2ccccc2)C(=O)CCC(=O)O)CC1,.,.,.,.
COc1cccc(CNCc2ccccc2Br)c1OC,/,.,9.3µM,.
COc1cccc(/C(O)=C/c2nc3ccc(C(=O)NCCc4ccc(Cl)cc4)cc3[nH]c2=O)c1,.,.,.,.
Fc1cccc(Cl)c1/C=N/Nc1ccccn1,.,.,.,.
Cn1c(=O)c2c(nc(CN3CCN(C(c4ccccc4)c4ccccc4)CC3)n2CCCO)n(C)c1=O,.,.,.,2.94µM
COc1cccc(/C=C/C(=O)Nc2cccc(C(C)=O)c2)c1OC,75,49,.,.
Clc1ccc(-c2nc3cnccn3c2Nc2ccc3c(c2)OCO3)cc1,.,.,?,?
CC(=O)c1cc(C(=O)N2CCc3c([nH]c4ccccc34)C2CC(C)C)[nH]n1 (stereo not drawn),.,.,9.3µM,?
CC(C)(C)OC(=O)N1CCC[C@H]1c1nnc(SCC(=O)Nc2ccc(Br)cc2)o1,.,.,.,.
COc1ccccc1NC(=S)N(Cc1ccco1)Cc1cc2ccc(C)c(C)c2[nH]c1=O,.,.,.,11.7µM
COc1ccc(/C=N\NC(=O)c2ccccc2OC)cc1COc1c(F)c(F)c(F)c(F)c1F,.,12,?,.
O=C(Nc1ccnn1C1CCN(C(=O)c2cnsn2)CC1)c1cccc(F)c1,.,18,?,.
COC(=O)COc1cccc(NC(=O)C(c2ccccc2)c2ccccc2)c1,.,.,?,.
O=S(=O)(c1ccccc1)c1nc(-c2cccs2)oc1NCC1CCCO1 (stereo not drawn),.,.,.[5.75 µM],.
COC(=O)Cc1c(C(=O)OC)nnn1-c1cccc(C(F)(F)F)c1,.,.,.,.
CC(C)(C)c1ccc(C(=O)NCC(=O)N2CCCC2)cc1,.,25.5,.,.
Cc1nn2c(N3CCN(C(=O)c4ccco4)CC3)cc(C(C)(C)C)nc2c1-c1ccccc1,.,.,4.65µM,?
C=CCn1cnnc1SCC(=O)Nc1cccnc1Cl,/,/,.,.
Fc1cccc(/C=N/Nc2ccccn2)c1,81,56,.,.
O=C1c2ccccc2C(=O)N1CCc1c[nH]c2ccc(O)cc12,.,34,3.3µM,.
COc1ccccc1CN1CCNC(=O)C1CC(=O)NCCc1cnccn1 (stereo not drawn),.,.,.,.
COc1ccc(NC(=O)C2CC(=O)N(C)C(=Nc3ccc4c(c3)OCO4)S2)cc1 (stereo not drawn),.,.,?,10µM
SMILES,Shiga inhibitor,Cycloheximide cs,Pf growth 96h,Pf growth 48h
N#Cc1cc2c(nc1SCc1nc3ccccc3[nH]1)CCC2,.,44,.,.
N#Cc1nccnc1S(=O)(=O)c1cccs1,.,.,.,.
CCN1CCS/C1=C\C=C\C1=[N+](CC)CCS1,.,.,.,0.93µM
O=S(=O)(N/N=C\c1cn(-c2ccccc2)nc1-c1ccccc1)c1ccccc1,.,.,.,.
Cc1cc(=O)[nH]c(SCc2ccccc2)n1,.,.,.,12µM
Cc1cccc(NC(=O)c2ccc(F)c(S(=O)(=O)NCc3ccco3)c2)c1,84,44,?,.
Cc1ccc(CCNC(=O)CN(c2ccc(C)cc2)S(=O)(=O)c2c(C)noc2C)cc1,.,.,?,.
Cc1nnc(SCC(=O)Nc2cc(S(C)(=O)=O)ccc2Cl)n1Cc1ccccc1,.,.,?,.
Cc1nn(Cc2ccccc2)c(C)c1C(=O)N1CCN(S(=O)(=O)/C=C/c2ccccc2)CC1,/,/,4.15µM,11.7µM
Cc1ccc2c(c1)N(C(=O)CCC(=O)NC1CCC(C)CC1)CCO2 (stereo not drawn),.,.,.,.
COc1ccc(-c2nc3ccccc3o2)cc1OC,36.0,36.2,.,.
C/C(=N/NC(=O)C(=O)N/N=C(/C)c1ccccc1)c1ccccc1,.,.,.,.

# From PubChem
